# HP1b chromo inh = HTS for Inhibitors of HP1-beta Chromodomain Interactions with Methylated Histone Tails | AlphaScreen HP1-beta / biotin-H3K9me3 peptide binding | Potency, µM (top dose mostly 114 µM), inactives show top-dose activity change, negative = inhibition, hits mostly inhibitors | 390,000 compounds, 0.56% hits; also: nearly all actives have a fitted effect of over 70% in size
#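 HP1-beta protein (50 nM final) preincubated 30 min at room temperature with biotinylated H3(1-18)K9me3 peptide (50 nM) in PBS pH 7.4, 0.01% Tween-20, then compound added for 30 min. AlphaScreen streptavidin donor/nickel chelate acceptor beads (10 ug/mL final), 30 min dark, luminescence read.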
# G9a inh = qHTS Assay for Inhibitors of Histone Lysine Methyltransferase G9a; G9a H3K9 monomethylation, AlphaScreen, 2 h; Potency, µM (highest dose often 102 µM), inactives show top-dose activity, negative = inhibition, hits mostly inhibitors; 350,000 compounds, 8.8% hits; also: % is scaled to controls: 0 for no effect and ±100 for the full control effect; nearly all actives have a fitted effect of over 75% in size
#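 G9a (20 nM) was preincubated 15 min with compound, then reacted 2 h at room temperature with 500 nM biotin-H3K9 peptide and 20 µM SAM. Monomethyl-H3K9 detected by AlphaScreen using anti-H3K9me1 antibody.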
# BAZ2B inh = qHTS Assay for Inhibitors of BAZ2B; Bromodomain adjacent to zinc finger domain protein 2B (Homo sapiens), Q9UIF8; AlphaScreen BAZ2B-H3K14Ac peptide displacement; Potency, µM (top dose mostly 114 µM), without a hit: at the top dose activity change, negative = inhibition, most hits filed as inhibitors; 360,000 compounds, 4.4% hits; also: % is scaled to controls: 0 for no effect and ±100 for the full control effect; nearly all actives have a fitted effect of over 60% in size
#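 Multi-concentration screen (max 110 uM) measuring displacement of acetylated histone H3 peptide from BAZ2B by AlphaScreen, using 50 nM protein, 50 nM peptide and 10 ug/mL streptavidin donor plus Ni-chelate acceptor beads.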
# JMJD2A Tudor = qHTS Assay for Inhibitors of JMJD2A-Tudor Domain; Lysine-specific demethylase 4A (Homo sapiens), O75164; AlphaScreen JMJD2A-Tudor / H3K4me3 peptide binding; Potency, µM (top dose mostly 114 µM), without a hit: top-dose activity change, negative = inhibition, actives largely listed as inhibitors; 390,000 compounds, 4.4% hits; AID 504339, 2011; also: % is scaled to controls: 0 for no effect and ±100 for the full control effect; nearly all actives have a fitted effect of over 50% in size
# L3MBTL1 inh = qHTS Assay for the Inhibitors of L3MBTL1 | AlphaScreen L3MBTL1–H3K9me1 peptide binding | Potency, µM (doses to about 57.1 µM), for inactives: at the highest dose activity, negative = inhibition, hits mostly inhibitors | 230,000 compounds, 0.66% hits | Lethal(3)malignant brain tumor-like protein 1 (Homo sapiens), Q9Y468; also: % is scaled to controls: 0 for no effect and ±100 for the full control effect; nearly all actives have a fitted effect of over 60% in size
#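 L3MBTL1 (50 nM) pre-complexed 30 min with biotinylated H3(1-15)K9me1 peptide (75 nM), then compounds added for 30 min at room temperature; AlphaScreen streptavidin donor/nickel chelate acceptor beads (10 ug/mL final) read after 30 min dark incubation.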
# Active calls of the source: *; ? = inconclusive; . = no result shown; [ ] = another dose, or the depositor's remark. The list is not random: actives were taken first. Their share in the collection is about 11%. Calls follow the shape of the dose curve; as a rule, active = well fitted inhibition curve with a large enough effect; inconclusive = small, poorly fitted or top-dose-only effect; inactive = no such curve, though single readings can be large or run the other way. Potency is read from the fitted curve at half-maximal effect.
SMILES,HP1b chromo inh,G9a inh,BAZ2B inh,JMJD2A Tudor,L3MBTL1 inh
O=C(O)COc1ccc(-c2nccc(-c3ccccn3)n2)cc1,?,?,79µM*,-34%[11.4 µM],-12%
Cc1ccc(C(C)C)c(OCC(=O)Nc2ccc(S(=O)(=O)Nc3onc(C)c3C)cc2)c1,0%,-15%[59 µM],56µM*,-28%,.
CCCCn1c(-c2csc(CC)c2)n[nH]c1=S,-19%,1.8µM*,-36%,40µM*,-7%
Cc1ccc(Nc2nc(N)nc(CN3CCN(Cc4ccc5c(c4)OCO5)CC3)n2)cc1,-9%,12%[12.7 µM],56µM*,?,-8%
O=C(O)CSC1=NS(=O)(=O)c2ccccc21,?,.,.,18µM*,.
O=C1c2ccccc2NC(c2cn[nH]c2-c2ccc(Cl)cc2)N1O (stereo unspecified),42%,28µM*,-34%,?,8%
CC(C)(C)c1ccc(C(=O)c2c[nH]c(C(=O)NCCc3ccccn3)c2)cc1,-4%,23%,-7%,-18%,-19%
O=C(CSc1ccccc1C(=O)O)NC1CCCCCC1,-24%,-37%,-3%,10µM*,6%
O=C(CCS(=O)(=O)c1cccc2nonc12)NCc1ccc(Cl)cc1,10%,-27%,-18%,-21%,-13%
O=C(O)CCC(=O)N1N=C(c2ccccc2)CC1c1cccs1 (stereo unspecified),26%[57 µM],32%[12.7 µM],19%,2%,16%
CN(CC(=O)Nc1ccc(F)cc1)C(=O)Cn1c(=O)oc2ccccc21,29%,-6%[12.7 µM],-2%,5%,2%
c1ccc2c(CSc3nnc(-c4ccncc4)o3)cccc2c1,-6%,50µM*,4%,-13%,-6%
COc1cc(OC)c(OC)cc1CCC(C)NCCC(c1ccccc1)c1ccccc1 (stereo unspecified),?,-3%[2.33 µM],13µM*,45µM*,.
Nc1cc(C(=O)N2CCN(c3ccc([N+](=O)[O-])cc3)CC2)ccc1N1CC2CC(C1)c1cccc(=O)n1C2 (stereo unspecified),1%,?,-34%,?,.
S=C(Nc1ccc(N2CCOCC2)cc1)Nc1ccc2nc(-c3ccco3)c(-c3ccco3)nc2c1,-53%,32µM*,?,?,.
O=C(O)CSc1nc(-c2ccccc2)c(-c2ccccc2)[nH]1,-5%[57 µM],50µM*,-37%,?,-6%
COC(=O)C1=C(CSc2nc3ccccc3s2)NC(=O)NC1c1ccc(F)cc1 (stereo unspecified),-4%,40µM*,5%,-10%,-4%
Cn1ccnc1C(=O)c1cccc([N+](=O)[O-])c1,37%,-6%,7%,-1%,5%
CC(C)Nc1nc(Cl)nc(N(C#N)CN2C(=O)c3ccccc3C2=O)n1,-8%,28µM*,-8%,?,-8%
COc1ccc(NC(=O)Cn2ncc3c(C)n(Cc4cccc(Cl)c4)c(C)c3c2=O)cc1,56%,2%[59 µM],-2%,1%,.
C=C(C)C(=O)Nc1cccc(C2=NOC3(C2)C[C@@H](C(N)=O)N(C(=O)c2ccc(Cl)cc2)C3)c1 (stereo partly specified),7.9µM*,?,11µM*,7.1µM*,.
OC(c1ccc(Cl)cc1)c1nccc2ccccc12 (stereo unspecified),21%,40µM*,-38%,-27%,2%
CCOC(=O)N1CC=C2C(C#N)=C(N)C(C#N)(C#N)[C@H](c3ccccc3OCC)[C@H]2C1,45%,-18%[12.7 µM],-29%,-14%,.
CCc1ccccc1NC(=O)CSc1ncc2c(n1)-c1ccccc1N(Cc1ccc(C)cc1)S2(=O)=O,17%,-3%[59 µM],0%,6%,.
O=C(CSc1nnc(SCc2cccc3ccccc23)s1)N=Nc1c(O)[nH]c2ccccc12,.,?,50µM*,.,-20%
COc1ccc(C(=O)Nc2nc3ccccc3[nH]2)cc1S(=O)(=O)N1CCOCC1,27%,47%,?,-27%,-2%
